Bioassay records: PubChem BioAssay, Broad Institute
This excerpt belongs to a sample that is enriched for hits.
Tg IFNy HTS: T. gondii growth inhibition with IFN-gamma, primary screen, cell-based; Toxoplasma gondii growth in IFN-gamma-treated host cells; hits give low values; activity change, negative = inhibition, % (no concentration beside the values); 69,000 compounds, 3.8% hits; AID 1259416, 2018; in the data active means activity change below about -70%, passing the limit was not always enough;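 further: host cells are HeLa cells infected with Toxoplasma gondii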
The depositor's hits bear a star; ! = not active in a repeat.

CCn1c(CC2CCN(Cc3c[nH]c4c(C)cccc34)CC2)nn(C)c1=O was read as Tg IFNy HTS 9.2.
`COc1ccc(CCNC(=O)COc2ccc(Br)c(C)c2)cc1OC` gave Tg IFNy HTS -11.1.
Screening CC(C)(C)c1cc(-c2cc(C(C)(C)C)c(O)c(C(C)(C)C)c2)cc(C(C)(C)C)c1O returned Tg IFNy HTS 14.5.
Cc1ccc(Nc2nc(C(=O)NCCC(C)C)nc3ccccc23)cc1 was read as Tg IFNy HTS -87.2*.
Screening CS(=O)(=O)c1ccc(C(O)[C@H](CF)NC(=O)C(Cl)Cl)cc1 (stereo partly specified) returned Tg IFNy HTS -77.6*!.
`CC(C)c1ccc2c(c1)CCC1C(C)(CNC(=O)NC(C)(C)C)CCCC21C` (stereo unspecified) gave Tg IFNy HTS -104.2*.
Screening Cc1ccn2c3c(nc2c1)CNC(=O)CC3c1ccc(C(=O)O)s1 (stereo unspecified) returned Tg IFNy HTS 7.0.
`COc1ccc(NC(=O)c2c(NS(=O)(=O)c3ccc(C)cc3)csc2C)cc1` gave Tg IFNy HTS 14.5.
For CCc1[nH]c2ccc(CNc3cc(COC)ncn3)cc2c1C the results were Tg IFNy HTS -78.1*.
Cc1ccc(C)c(-c2coc(-c3ccc(NC(=O)C(C)C)cc3)n2)c1 was read as Tg IFNy HTS -32.0.
Screening Cc1cc(C)nc(Nc2n[nH]c(COc3ccc4ccccc4c3)n2)n1 returned Tg IFNy HTS -43.9.
For O=C(O)[C@H]1C[C@@H](O)CCN1Cc1cccc(O)c1 the results were Tg IFNy HTS 4.9.
Cc1cc(F)ccc1S(=O)(=O)NCCc1csc(-c2cccc(F)c2)n1 was read as Tg IFNy HTS 55.1.
Screening CC(C)n1nc(Cn2cccn2)c2c1CN(CCO)C2 returned Tg IFNy HTS 3.0.
c1coc(-c2nnc3n2C2(CCCC2)Cc2ccccc2-3)c1 was read as Tg IFNy HTS 39.7.
CCS(=O)(=O)N1CCN(c2nnc(-c3cccs3)c(-c3cccs3)n2)CC1 was read as Tg IFNy HTS 173.9.
`CCN(CC)c1ncnc2c1cnn2CC(=O)NCc1ccc2c(c1)OCO2` gave Tg IFNy HTS -64.4.
Screening CCN1c2cc(C)ccc2-n2cccc2C12CCN(C(=O)NCc1ccc(F)cc1)CC2 returned Tg IFNy HTS -114.2*.
Screening CC(=O)Nc1ccc(S(=O)(=O)N2CCC(n3cnc4cccnc43)CC2)cc1 returned Tg IFNy HTS -95.5*.
O=C1CN(C(=O)c2coc(CN3CCN(Cc4ccccc4)CC3)n2)CCCN1 was read as Tg IFNy HTS 0.1.
For CCN(CC)c1ncnc2c1cnn2CC(=O)NCc1cc(F)cc(F)c1 the results were Tg IFNy HTS 31.8.
O=C(CN1C(=O)CC(c2ccccc2)CC1=O)NCCS(=O)(=O)N1CCCCC1 was read as Tg IFNy HTS 19.7.
CC(NC(=O)c1nc(Nc2ccc(F)cc2)c2ccccc2n1)c1ccccc1 (stereo unspecified) was read as Tg IFNy HTS -8.1.
Screening Cc1nc(C(C)NC(=O)c2[nH]c3c(C)ccc(C)c3c2C)n[nH]1 (stereo unspecified) returned Tg IFNy HTS 1.8.
For COc1cc(NC(=O)NC2Cc3ccccc3C2)cc(OC)c1 the results were Tg IFNy HTS -6.5.
`CCCc1ccc(S(=O)(=O)N2CCc3nc(-c4ccc(OC)cc4)sc3C2)cc1` gave Tg IFNy HTS 16.3.
Screening CCn1nc(CNC(=O)c2cccc(C3CCNC3)c2)c2ccccc21 (stereo unspecified) returned Tg IFNy HTS -85.6*.
For OC[C@H]1O[C@@H](n2cnc3c(NCc4ccco4)ncnc32)[C@H](O)[C@@H]1O the results were Tg IFNy HTS -82.9*.
Screening O=C(c1ccco1)N1CCOCC2(CC(CN3CCCC3)CO2)C1 (stereo unspecified) returned Tg IFNy HTS -2.2.
CCOc1ccc(S(=O)(=O)N2CCc3nc(-c4cccc(OC)c4)sc3C2)cc1 was read as Tg IFNy HTS -23.3.
O=C(c1cccc(CC2CCNCC2)c1)N1CCC(Nc2ncccn2)CC1 was read as Tg IFNy HTS -1.3.
Screening CC1(C)CC(C(=O)N2CCn3c(C(N)=O)cnc3C2)CCO1 (stereo unspecified) returned Tg IFNy HTS -5.6.
For COc1ccc(NC(=O)c2ccc(-c3cccc4c3CCNC4)o2)cc1 the results were Tg IFNy HTS -7.2.
Screening Cn1cc(C(=O)N2C[C@@H]3COC[C@@]3(CNS(C)(=O)=O)C2)cn1 returned Tg IFNy HTS -38.6.
`C[C@]12CCC3c4ccc(OC(=O)c5ccccc5)cc4CCC3C1CC[C@@H]2O` (stereo partly specified) gave Tg IFNy HTS -86.7*.
Screening OC1=C(O)c2nc3cc(C(F)(F)F)ccc3nc21 returned Tg IFNy HTS 27.4.
For O=C(Nc1ccc(F)cc1)N1CCn2nnc(COc3cccnc3)c2C1 the results were Tg IFNy HTS 12.8.
`CCc1ccc(CNC(=O)Cn2ncc3c(N4CCOCC4)ncnc32)cc1` gave Tg IFNy HTS 278.6.
For CC(C)c1cc(-c2ccc(C(N)=O)cc2)nc(C(F)(F)F)n1 the results were Tg IFNy HTS -41.3.
O=C(CCC(=O)N1CCN[C@H]2CS(=O)(=O)C[C@H]21)NC1CCCC1 was read as Tg IFNy HTS -2.6.
`CCCN1C(=O)CCc2cc(NC(C)=O)ccc21` gave Tg IFNy HTS 29.6.
`CN(C)CC1(O)CCCN(C(=O)CCOc2ccccc2)C1` (stereo unspecified) gave Tg IFNy HTS 4.8.
Screening CCOc1ccc(NC(=O)c2nc3ccccc3nc2-n2nc(C)cc2C)cc1 returned Tg IFNy HTS -98.5*.
`Cc1ccc(NC(=O)c2ccc3c(c2)c(C)cn3C)c(-c2cc(C)[nH]n2)c1` gave Tg IFNy HTS -48.5.
`O[C@]12CCCC[C@H]1CN(Cc1ccc(-c3ccn[nH]3)o1)CC2` gave Tg IFNy HTS -29.2.
Cc1cc(C)cc(NC(=S)Nc2ccc(Oc3ccc(OC(F)(F)F)cc3)cc2)c1 was read as Tg IFNy HTS -105.5*.
For O=C(Nc1ccc(F)cc1Cl)c1nc(Nc2ccccc2)c2ccccc2n1 the results were Tg IFNy HTS -17.5.
For COc1ccc(C)cc1NC(=O)Cn1ncc2c(N3CCOCC3)ncnc21 the results were Tg IFNy HTS -43.9.
Screening Cc1[nH]c2ccccc2c1C(=O)CSc1nc2ccccc2o1 returned Tg IFNy HTS -38.6.
For CCc1cc(C(F)(F)F)c2c(C3CCN(C(=O)c4cc(C(C)C)[nH]n4)CC3)noc2n1 the results were Tg IFNy HTS -76.4*.
Cc1cc(C)cc(C(=O)N2CCCn3nnc(CN4CCOCC4)c3C2)c1 was read as Tg IFNy HTS 4.7.
For COc1ccc(-c2nc(Nc3cc(Cl)ccc3OC)c3ccccc3n2)cc1 the results were Tg IFNy HTS -46.7.
Cc1oc(-c2ccccc2)nc1Cn1nnc(-c2nc(-c3cccc(Br)c3)no2)c1C was read as Tg IFNy HTS -6.2.
COc1ccc(CN(C)C[C@H]2OCCCC[C@@H](C)Oc3ccc(NC(=O)C4CCCCC4)cc3C(=O)N([C@H](C)CO)C[C@H]2C)cc1 was read as Tg IFNy HTS 38.9.
Screening COc1ccc(OC)c(S(=O)(=O)N2CCc3c([nH]c4ccccc34)C2c2cc(F)ccc2F)c1 (stereo unspecified) returned Tg IFNy HTS -34.2.
Screening O=S(=O)(Oc1ccc(-c2cnc3ccccc3n2)cc1)c1ccc2ccccc2c1 returned Tg IFNy HTS -18.7.
`O=c1cc(-c2ccccc2)oc2cc(O)c(O)c(O)c12` gave Tg IFNy HTS -77.2*!.
Cc1ccc(C2(O)CCN(C(=O)c3cc(C)nc(N4CCCCC4)n3)C2)cc1 (stereo unspecified) was read as Tg IFNy HTS 11.1.
